Measured values published in PubChem BioAssay.
“And” between values parts separate entries of the source, which are not always exact repeats. Identical values can stand only once. The source made the active and inactive calls. Rule as the data show it, unless noted: active = parasite load remaining mostly below about 12% (no sharp cut-off); inactive = mostly above about 10%.

Columns and labels:
[1] = liver-stage malaria parasite growth inhibition, primary screen, cell-based, HepG2, luciferase luminescence, HepG2 viability (AID 624349);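 also: 100% = mean of DMSO negative control wells on the same plate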; conditions: P. berghei liver stage in HepG2, luciferase luminescence, concentration not given here; parasite load remaining: stronger effect = lower value; viability: measured here: HepG2 viability without parasites
[2] = sensitizers of A549 cells to miR-34 induction, primary screen, imaging, A549 dox-inducible miR-34, nuclei and caspase counts (AID 1347080;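 active = compounds whose cell count with miR-34 switched on is under 0.7 times the count with it off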); conditions: A549 miR-34 inducible, Hoechst nuclei count, 48 h
[3] = inhibitors of Cryptococcus chitosan production, flow cytometry, Cibacron Brilliant Red staining (AID 1347148; call rule not given here;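 also: compound exposure lasted three days at 37 degrees C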); conditions: Cryptococcus neoformans chitosan, stronger effect = lower value; at 10 µM unless noted
[4] = hESC survival regulators, cell-based (AID 493140; call rule not given here;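 also: cells exposed to compounds for four days before counting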); conditions: human embryonic stem cell survival screen; stronger effect = higher value
[5] = stronger effect = lower value, cell number ratio, induced over uninduced
[6] = measured here: relative caspase fold change +Dox/-Dox
[7] = measured here: total cells with miR-34 induction, stronger effect = lower value
[8] = measured here: total cells without miR-34 induction

SMILES	parasite load remaining [1]	viability [1]	fold change [2, 5]	fold change [2, 6]	cell count [2, 7]	cell count [2, 8]	fold fluorescence [3]	fold change ([2]; stronger effect = lower value)	survival [4]
c1cncc([C@H]2CCCCN2)c1	92.6% (inactive)	99.3%	0.89 (inactive)	1.12	8860	9960			
C[C@@]1(CO)[C@H]2CC[C@@H]3C[C@H]4C[C@@]3(CC[C@@]4(O)CO)[C@]2(C)CC[C@@H]1O							13 [at 147.7 µM] (inactive)		
COc1cc(C(=O)OC2C[C@H]3CC[C@@H](C2)N3C)ccc1O (stereo not given in full)	90.6% (inactive)	98.9%		1.48	8240	9120		0.903 (inactive)	
CO[C@H](C)C(O)(C(=O)OCC1=CCN2CC[C@H](O)[C@@H]12)C(C)C (stereo not given in full)	69.7% (inactive)	101%	0.879 (inactive)	1.23	8290	9440			
O=c1ccc2cc(OC3O[C@H](CO)[C@@H](O)[C@H](O)[C@H]3O)c(O)cc2o1 (stereo not given in full)	70.5% (inactive)	96.1%	0.976 (inactive)	0.932	9360	9590			
CC[C@@H](C)C(=O)O[C@H]1[C@H](O)[C@H]2[C@@H](CN3C[C@@H](C)CC[C@H]3[C@@]2(C)O)C2C[C@]34O[C@@]5(O)[C@@H](OC(=O)[C@](C)(O)CC)CC[C@@]3(C)[C@@H]5[C@@H](OC(C)=O)[C@@H](OC(C)=O)[C@H]4[C@@]21O (stereo not given in full)	119% (inactive)	111%	0.898 (inactive)	1.61	9180	10200			
CCN1C[C@]2(COC)CC[C@H](OC)[C@@]34C1[C@]1(OCO[C@@]15C[C@H](OC)[C@H]1C[C@@H]3[C@@H]5[C@H]1OC)[C@@H](O)[C@H]24	79.2% (inactive)	96.3%	0.844 (inactive)	1.35	8580	10200			
C[N+]1=Cc2cc3c(cc2CC1)OCO3	30.1% (inactive)	46.5%	0.917 (inactive)	1.08	9060	9880			
C[C@H]1O[C@@H](OC2CC[C@]3(C=O)[C@H]4CC[C@]5(C)[C@@H](C6=CC(=O)OC6)CC[C@]5(O)[C@@H]4CC[C@]3(O)C2)C[C@H](O)[C@@H]1O (stereo not given in full)	0.83% (inactive)	69.5%	0.718 (inactive)	1.73	1040	1440			
COc1cc2c3cc1Oc1cc(ccc1O)C[C@@H]1c4c(cc(OC)c(O)c4Oc4cccc(c4)C[C@@H]3N(C)CC2)CC[N+]1(C)C	52.1% (inactive) and 85.1% (inactive)	113% and 81.4%	0.822 (inactive)	1.32	8210	9980			7.17 (inactive)
COc1ccc(C(=O)OC2C[C@H]3CC[C@H](C2)N3C)cc1OC (stereo not given in full)	72.9% (inactive)	108%	0.888 (inactive)	1.53	9600	10800			
CCN1C[C@]2(COC)CC[C@H](O)[C@]34C1[C@H](C[C@H]23)[C@@]1(O)C[C@H](OC)[C@H]2C[C@@H]4[C@@H]1[C@H]2OC(C)=O	81.9% (inactive)	71.5%	0.961 (inactive)	0.467	9850	10200			
COc1ccn(C)c(=O)c1C#N	84.9% (inactive)	97.3%		1.32	9150	10400		0.883 (inactive)	4.25 (inactive)
CCN1C[C@]2(COC)CC[C@H](O)[C@]34C1[C@](O)([C@@H](OC)[C@H]23)[C@@]1(O)C[C@H](OC)[C@H]2C[C@@H]4[C@@H]1[C@H]2OC	79.1% (inactive)	102%	0.871 (inactive)	0.967	9200	10600			
CN1C[C@H](C(=O)N[C@]2(C)C[C@@]3(O)C4CCCN4C(=O)[C@H](Cc4ccccc4)N3C2=O)C=C2c3cccc4[nH]cc(c34)C[C@H]21 (stereo not given in full)	49.1% (inactive)	102%	0.836 (inactive)	6.73	10900	13000			
C[C@H]1CC[C@@H]2[C@@H](C)[C@H]3[C@H](C[C@H]4[C@@H]5CC=C6C[C@@H](O[C@@H]7O[C@H](CO)[C@H](O)[C@H](O[C@@H]8O[C@H](CO)[C@@H](O)[C@H](O)[C@H]8O)[C@H]7O[C@@H]7O[C@@H](C)[C@H](O)[C@@H](O)[C@H]7O)CC[C@]6(C)[C@H]5CC[C@]34C)N2C1	143% (inactive)	114%	0.926 (inactive)	1.19	8230	8880			
COc1ccc(C[C@@H]2NC[C@@H](O)[C@@H]2OC(C)=O)cc1	4.56% (inactive)	32.9%		1.1	1100	1160		0.95 (inactive)	0.25 (inactive)
